Five molecules from PubChem BioAssay can be followed below.

The nature of assay [1]: small molecules captured by biotinylated probe aFSTL3 – biochemical, small-molecule microarray, fluorescence 635/667, stem cell growth factor project, primary screen (AID 1064).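 Note: measures binding of the biotinylated anti-FSTL3 antibody to printed compounds.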 The conditions noted are these: higher = more signal.
The nature of assay [2]: binders from COS7 lysate, DM2A8 probe, primary screen, torsin A project, cell lysate, small-molecule microarray, fluorescence 635/667 (AID 1065). The conditions noted are these: higher = more signal, COS7 lysate expressing mutant human TOR1A.
Assay [3] can be described thus: small molecules captured by biotinylated probe aFGF2 – biochemical, small-molecule microarray, fluorescence 635/667, stem cell growth factor project, primary screen (AID 1067).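 Note: measures binding of biotinylated aFGF2 protein to printed compounds on slides; z-score merges feature fluorescence and signal-to-noise across triplicate slides.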 Conditions: higher = more signal.
Assay [4] can be described thus: small molecules captured by biotinylated probe aFGF10 – biochemical, small-molecule microarray, fluorescence 635/667, stem cell growth factor project, primary screen (AID 1071).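 Note: score merges 667 nm spot intensity and signal to noise from triplicate slides.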 The conditions noted are these: higher = more signal.
Assay [5] has as its target Neurogenic locus notch homolog protein 2 (Homo sapiens) (UniProt Q04721). Description: small molecules binding Notch2 protein – biochemical, small-molecule microarray, 635 nm fluorescence, stem cell growth factors, primary screen (AID 1073). The conditions noted are these: higher = more signal.
The target in assay [6] is Pro-neuregulin-1, membrane-bound isoform (Homo sapiens) (UniProt Q02297). As to the kind of experiment: small molecules binding neuregulin-1 protein – biochemical, small-molecule microarray, fluorescence 635/667, psychiatric disease protein project, primary screen (AID 1075).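 Note: score combines 667 nm spot fluorescence with signal to noise.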 The conditions noted are these: NRG1 binding, 635 nm fluorescence, higher = more signal.
In assay [7] the test system is Neuregulin-1 EGF-like domain. Description: small molecules binding NRG1 EGF domain – biochemical, small-molecule microarray, 635 nm fluorescence, primary screen (AID 1081).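 Note: binding of the protein to compounds printed on small-molecule microarray slides.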 Conditions: higher = more signal.
A short description of assay [8]: FRG1 expression reporter modulators in myotubes – cell-based, C2C12 myotubes, firefly/Renilla luciferase, luminescence, FRG1 inhibition for FSHD, primary screen (AID 1084). Conditions: FRG1 promoter luciferase, higher = more signal, called active from +8 up or from −8 down.
The nature of assay [9]: small molecules captured by biotinylated probe aFST – biochemical, small-molecule microarray, fluorescence 635/667, stem cell growth factor project, primary screen (AID 1086).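 Note: score merges 667 nm fluorescence with signal-to-noise of each printed compound spot.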 The conditions noted are these: higher = more signal.
Assay [10] can be described thus: binders of probe aHhip on microarray, primary screen, stem cell growth factor project, biochemical, small-molecule microarray, fluorescence 635/667 (AID 1087).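 Note: score merges spot fluorescence at 667nm with spot signal to noise ratio.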 Conditions: higher = more signal.
The subject of assay [11] is PRMT1 (protein arginine N-methyltransferase 1). As to the kind of experiment: small molecules binding arginine methyltransferase PRMT1 – biochemical, small-molecule microarray, 635 nm fluorescence, primary screen (AID 1088).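 Note: binding of Prmt1 protein to compounds spotted on small-molecule microarray slides.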 The conditions noted are these: higher = more signal.
Assay [12] is described as follows: growth effects on S. cerevisiae YJM789 – YJM789 clinical isolate, OD600, 24 h, basal, primary screen (AID 1089).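 Note: growth of clinical yeast isolate S. cerevisiae YJM 789 seeded 1000 cells per well; test concentration not given here.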 The conditions noted are these: higher = more signal, called active from +8 up or from −8 down.
Assay [13] in a line: S. pombe growth modifiers, basal conditions – strain 972, OD600, 24 h, no modulator, primary screen (AID 1090).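 Note: basal condition with compound alone and no growth modifier present; test concentration not given here.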 Conditions: S. pombe 972 growth, higher = more signal, called active from +8 up or from −8 down.
Assay [14] is described as follows: budding yeast growth modifiers under rapamycin – strain BY4716, OD600, 96 h, primary screen (AID 1091). Note: test concentration not given here. The conditions noted are these: S. cerevisiae BY4716 + rapamycin, higher = more signal, called active from +8 up or from −8 down.
The target of assay [15] is Torsin-1A-interacting protein 2 (Homo sapiens) (UniProt Q8NFQ8). As to the kind of experiment: small molecules binding lysate-expressed LULL1 – cell lysate, human LULL1 lysate, 635/667 nm fluorescence, primary screen (AID 1092).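 Note: probe is lysate of COS7 cells overexpressing human LULL1; score merges per-feature 667 nm fluorescence with signal-to-noise.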 The conditions noted are these: small-molecule microarray, hLULL1 lysate binding, 635 nm fluorescence; higher = more signal.
The nature of assay [16]: optical density change of DRC41 E. coli – strain DRC41, OD650, 24 h, E. coli filamentation project, primary screen (AID 1093).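 Note: MC1000 strain lacking acrAB efflux and sulA so SOS filamentation is blocked; test concentration not given here.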 Conditions: E. coli DRC41 growth, higher = more signal, called active from +8 up or from −8 down.
The nature of assay [17]: probe aLefty2 binding to arrayed compounds – biochemical, biotinylated probe, 635/667 nm fluorescence, primary screen (AID 1094).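 Note: score merges spot fluorescence near 667 nm with spot signal-to-noise ratio.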 Conditions: small-molecule microarray, higher = more signal.
Assay [18] has as its system Noggin (protein binding on small-molecule microarray). Description: small molecules binding Noggin protein – biochemical, 635/667 nm fluorescence, primary screen (AID 1095).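 Note: score merges 667 nm feature fluorescence with signal to noise over triplicate slides.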 Conditions: 635 nm fluorescence, higher = more signal.
Assay [19] has as its target Neurogenic locus notch homolog protein 3 (Homo sapiens) (UniProt Q9UM47). As to the kind of experiment: small molecules binding NOTCH3 protein – biochemical, 635/667 nm fluorescence, primary screen (AID 1096). Conditions: small-molecule microarray, 635 nm fluorescence, higher = more signal.
The nature of assay [20]: probe aEGFR binding to arrayed compounds – biochemical, biotinylated probe, 635/667 nm fluorescence, primary screen (AID 1097).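 Note: probe is a biotinylated anti-EGFR antibody binding compounds printed on slides; score combines fluorescence near 667 nm and signal to noise of each spot.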 Conditions: small-molecule microarray, higher = more signal.

SMILES strings stand for the structures. Calls of active or inactive are those of the source.

Chain of Neurogenic locus notch homolog protein 2 (Homo sapiens) (Q04721 whole entry, looked up, canonical isoform): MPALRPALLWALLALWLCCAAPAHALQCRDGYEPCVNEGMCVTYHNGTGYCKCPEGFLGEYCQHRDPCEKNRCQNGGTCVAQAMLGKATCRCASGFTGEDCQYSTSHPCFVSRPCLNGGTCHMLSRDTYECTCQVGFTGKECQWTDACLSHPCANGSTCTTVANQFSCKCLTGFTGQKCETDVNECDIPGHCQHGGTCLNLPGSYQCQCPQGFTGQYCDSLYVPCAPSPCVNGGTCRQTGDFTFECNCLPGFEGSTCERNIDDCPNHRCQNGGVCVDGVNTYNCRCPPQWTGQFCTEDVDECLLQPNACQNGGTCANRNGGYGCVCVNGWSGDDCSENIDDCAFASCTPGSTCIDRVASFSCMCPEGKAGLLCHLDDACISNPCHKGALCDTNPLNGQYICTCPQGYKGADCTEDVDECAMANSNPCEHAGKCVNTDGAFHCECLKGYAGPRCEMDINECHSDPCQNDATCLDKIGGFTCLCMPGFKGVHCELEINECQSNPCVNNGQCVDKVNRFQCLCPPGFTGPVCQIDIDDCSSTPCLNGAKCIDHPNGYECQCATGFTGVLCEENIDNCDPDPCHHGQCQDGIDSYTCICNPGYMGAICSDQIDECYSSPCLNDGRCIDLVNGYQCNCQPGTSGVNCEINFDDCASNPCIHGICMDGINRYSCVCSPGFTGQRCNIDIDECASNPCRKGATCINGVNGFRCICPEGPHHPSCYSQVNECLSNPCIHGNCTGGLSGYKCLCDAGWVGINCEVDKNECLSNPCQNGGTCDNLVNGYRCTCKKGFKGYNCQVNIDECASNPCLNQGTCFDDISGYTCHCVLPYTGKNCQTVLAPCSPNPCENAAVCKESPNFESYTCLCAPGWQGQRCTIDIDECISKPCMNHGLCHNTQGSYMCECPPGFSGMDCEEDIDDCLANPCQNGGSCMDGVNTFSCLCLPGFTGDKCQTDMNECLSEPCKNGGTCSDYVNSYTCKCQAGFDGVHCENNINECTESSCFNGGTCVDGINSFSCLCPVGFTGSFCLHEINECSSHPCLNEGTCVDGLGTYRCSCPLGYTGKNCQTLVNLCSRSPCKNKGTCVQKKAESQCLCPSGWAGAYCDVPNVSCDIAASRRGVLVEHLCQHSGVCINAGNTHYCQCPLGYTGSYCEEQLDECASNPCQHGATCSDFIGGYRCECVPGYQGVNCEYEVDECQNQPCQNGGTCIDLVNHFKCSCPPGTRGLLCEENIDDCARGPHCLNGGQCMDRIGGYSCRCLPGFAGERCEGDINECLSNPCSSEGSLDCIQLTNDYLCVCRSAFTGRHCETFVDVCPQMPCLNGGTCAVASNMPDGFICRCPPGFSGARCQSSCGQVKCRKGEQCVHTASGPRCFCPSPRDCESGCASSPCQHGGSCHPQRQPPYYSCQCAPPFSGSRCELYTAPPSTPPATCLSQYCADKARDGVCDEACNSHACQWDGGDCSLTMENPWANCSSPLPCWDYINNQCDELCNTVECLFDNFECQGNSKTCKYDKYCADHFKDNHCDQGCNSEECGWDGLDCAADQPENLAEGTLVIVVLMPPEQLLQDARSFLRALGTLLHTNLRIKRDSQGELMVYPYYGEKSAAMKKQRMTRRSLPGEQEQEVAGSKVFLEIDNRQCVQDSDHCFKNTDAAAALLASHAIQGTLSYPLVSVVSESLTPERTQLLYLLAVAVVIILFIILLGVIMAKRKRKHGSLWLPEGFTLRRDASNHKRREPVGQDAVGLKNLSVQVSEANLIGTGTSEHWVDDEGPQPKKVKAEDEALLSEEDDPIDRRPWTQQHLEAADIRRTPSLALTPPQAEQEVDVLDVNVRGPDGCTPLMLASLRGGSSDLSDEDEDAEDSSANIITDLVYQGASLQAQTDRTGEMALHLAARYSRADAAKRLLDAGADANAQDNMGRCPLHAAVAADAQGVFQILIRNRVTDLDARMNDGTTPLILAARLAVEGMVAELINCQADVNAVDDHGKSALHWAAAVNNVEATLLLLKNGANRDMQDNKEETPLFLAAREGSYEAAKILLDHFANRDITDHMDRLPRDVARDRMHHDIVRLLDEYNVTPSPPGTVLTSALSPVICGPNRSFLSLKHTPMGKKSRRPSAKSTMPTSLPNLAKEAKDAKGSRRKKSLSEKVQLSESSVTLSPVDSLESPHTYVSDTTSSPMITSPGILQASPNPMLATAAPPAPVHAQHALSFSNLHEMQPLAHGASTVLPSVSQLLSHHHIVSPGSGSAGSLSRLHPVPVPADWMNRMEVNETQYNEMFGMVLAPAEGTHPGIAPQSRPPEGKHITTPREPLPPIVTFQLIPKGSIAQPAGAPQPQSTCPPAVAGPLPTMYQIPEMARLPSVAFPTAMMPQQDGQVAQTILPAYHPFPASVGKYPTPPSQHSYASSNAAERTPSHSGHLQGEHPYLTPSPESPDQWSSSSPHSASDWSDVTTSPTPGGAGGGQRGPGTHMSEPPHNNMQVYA
Chain of Torsin-1A-interacting protein 2 (Homo sapiens) (Q8NFQ8 whole entry, looked up): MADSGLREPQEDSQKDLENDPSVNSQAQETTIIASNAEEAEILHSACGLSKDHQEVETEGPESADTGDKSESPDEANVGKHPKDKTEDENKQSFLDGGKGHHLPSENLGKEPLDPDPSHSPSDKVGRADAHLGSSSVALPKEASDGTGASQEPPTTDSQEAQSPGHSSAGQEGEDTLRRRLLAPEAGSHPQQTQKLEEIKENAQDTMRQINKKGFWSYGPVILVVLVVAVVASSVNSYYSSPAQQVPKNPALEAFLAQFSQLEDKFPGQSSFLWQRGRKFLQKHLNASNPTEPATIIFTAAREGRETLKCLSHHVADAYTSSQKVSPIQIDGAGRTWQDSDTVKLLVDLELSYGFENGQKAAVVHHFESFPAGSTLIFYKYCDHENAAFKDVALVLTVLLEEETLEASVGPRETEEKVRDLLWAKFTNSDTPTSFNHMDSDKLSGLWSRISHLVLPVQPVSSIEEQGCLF
Chain of Pro-neuregulin-1, membrane-bound isoform (Homo sapiens) (Q02297 whole entry, looked up, the tested form may be a part, canonical isoform): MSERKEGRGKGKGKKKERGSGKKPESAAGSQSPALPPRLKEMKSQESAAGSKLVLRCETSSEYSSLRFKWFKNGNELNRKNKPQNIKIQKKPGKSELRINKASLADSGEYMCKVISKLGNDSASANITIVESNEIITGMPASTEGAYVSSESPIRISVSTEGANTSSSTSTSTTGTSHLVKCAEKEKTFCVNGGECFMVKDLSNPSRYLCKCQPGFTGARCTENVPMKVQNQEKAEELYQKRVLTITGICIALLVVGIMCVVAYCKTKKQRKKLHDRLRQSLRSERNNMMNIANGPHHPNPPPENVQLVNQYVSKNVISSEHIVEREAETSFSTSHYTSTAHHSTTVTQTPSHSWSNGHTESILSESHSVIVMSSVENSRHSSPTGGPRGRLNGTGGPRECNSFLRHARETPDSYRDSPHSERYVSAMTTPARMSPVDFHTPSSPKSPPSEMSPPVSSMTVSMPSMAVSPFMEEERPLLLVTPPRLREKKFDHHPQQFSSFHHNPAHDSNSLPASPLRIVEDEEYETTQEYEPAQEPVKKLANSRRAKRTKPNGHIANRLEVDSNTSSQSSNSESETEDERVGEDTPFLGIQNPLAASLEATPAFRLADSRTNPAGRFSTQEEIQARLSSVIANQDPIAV

As to `O=C1O[C@H](c2ccccc2)[C@H](c2ccccc2)N2[C@H]1[C@@H](C(=O)O)[C@]1(C(=O)Nc3ccccc31)[C@H]2c1ccc(OCCO)cc1`, the composite z-score was -0.442 in assay [1]; -0.0349 in assay [2]; -0.0112 in assay [3]; 0.334 in [4]; 0.239 in assay [5]; 1.57 in [6]. The composite z-score in assay [7] was 1.04; in assay [9], 0.215; in assay [10], 0.176; in assay [11] it was 1.53; in assay [15] it was 3.27; in assay [17], -0.065. Besides, the composite z-score is 0.286 in assay [18], 0.33 in assay [19] and -0.177 in [20]. In addition, the z-score in assay [8] was 0.248 (inactive); in [12] it was -0.0404 (inactive); in assay [13] it was 0.414 (inactive); in assay [14] it was -0.303 (inactive); in [16], 1.36 (inactive).

`CC(C)(C)OC(=O)CC[C@]1(C(=O)N2CCOCC2)COC(c2ccc(OCCCO)cc2)=N1`: the composite z-score in [1] was -0.77; in assay [2], 0.667; in assay [3], 0.0476; in assay [4] it was 0.0767; in [5], 0.498; in assay [6] it was 1.6. Besides, the composite z-score in assay [7] was 1.32; in assay [9], 0.163; in assay [10], -0.0275; in assay [11], 0.786; in assay [15] it was 3.6; in assay [17], 0.0665. Moreover, the composite z-score is -0.778 in assay [18], -0.526 in assay [19] and 0.94 in [20]. Also, the z-score in assay [8] is -0.462 (inactive); in assay [12], 1.04 (inactive); in assay [13], 0.487 (inactive); in [14] it was 0.911 (inactive); in assay [16], 1.66 (inactive).

For `O=C1O[C@H](c2ccccc2)[C@H](c2ccccc2)N2[C@H]1[C@@H](C(=O)Nc1nc3ccccc3s1)[C@]1(C(=O)Nc3ccccc31)[C@H]2c1ccccc1OCCO`, the composite z-score in [1] is -0.249; in assay [2] it was -0.0611; in [3], 0.0084; in assay [4] it was 0.12; in assay [5] it was 1.15; in assay [6], 1.42. Moreover, the composite z-score in assay [7] was 1.02; in [9], -0.0275; in assay [10], -0.0994; in [11] it was 1.5; in assay [15] it was 3.09; in assay [17], 0.229. Besides, the composite z-score is 0.712 in assay [18], 0.595 in [19] and -0.0828 in [20]. Besides, the z-score is 1.62 (inactive) in assay [8]; 1.91 (inactive) in assay [12]; 2.2 (inactive) in assay [13]; 3.94 (inactive) in assay [14]; 0.732 (inactive) in assay [16].

As to `CCOC(=O)C[C@H]1[C@H](OC(=O)c2ccc(-c3ccccc3)cc2)[C@@H](NC(=O)C2CCCCC2)c2cc(OCCCO)ccc2N1C(=O)Cc1ccc(OC)cc1`, the composite z-score in assay [1] is -0.114; in [2], 0.279; in [3] it was -0.0369; in assay [4], 0.0887; in assay [5], 0.215; in [6] it was 0.157. For the same molecule, the composite z-score in [7] is -0.481; in assay [9], 0.241; in [10], 0.0722; in [11], 0.405; in assay [15], 0.852; in assay [17] it was -0.141. The composite z-score in assay [18] is -0.141; in assay [19] it was 0.375; in assay [20] it was -0.114. Besides, the z-score was -0.054 (inactive) in assay [8]; -0.253 (inactive) in assay [12]; -0.0766 (inactive) in [13]; 0.214 (inactive) in assay [14]; -0.884 (inactive) in assay [16].

As for `CN(C)C(=O)[C@]1(CCS(=O)(=O)c2ccccc2)N=C(c2ccc(OCCCO)cc2)O[C@@H]1c1ccccc1CN=[N+]=[N-]`, the composite z-score in assay [1] is 0.04; in [2], -0.313; in assay [3] it was 0.0308; in assay [4], 0.849; in assay [5] it was 1.55; in [6], 1.14. Also, the composite z-score is 1.29 in [7]; 1.07 in assay [9]; -0.0994 in [10]; 1.55 in assay [11]; 3.48 in assay [15]; -0.0079 in assay [17]. The results for the composite z-score in assay [18], in [19] and in [20] were 0.136, 1.09 and -0.025, respectively. The z-score in assay [8] was -0.882 (inactive); in [12], 0.106 (inactive); in [13], 0.349 (inactive); in assay [14] it was 2.18 (inactive); in [16] it was 0.157 (inactive).
